Compound activity deposited in PubChem BioAssay by National Center for Advancing Translational Sciences (NCATS).
TGFb SMAD3 inh – TGF-b pathway inhibition; Potency, µM (series often up to 46.1 µM), inactives show at the top dose activity, negative = inhibition, usual class: inhibitors; HepG2 CAGA-GFP TGF-b/SMAD3 reporter, GFP fluorescence, 18 h; TGF-beta stimulated, 500 pg/mL final; hit rate 1.2% among 410,000; note: % is set by controls: 0 for no effect and ±100 for the full control effect; nearly all actives have a fitted effect of over 65% in size
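HEPG2 CAGA-GFP reporter cells (1000/well, DMEM with 1% FBS) received compounds, then recombinant TGF-beta at 500 pg/mL final for 18 hours at 37 degrees C. Per-cell GFP summed per well was normalised to unstimulated and stimulated DMSO controls before curve fitting.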
TDP1 cell CPT – DT40-hTDP1 cell growth loss with CPT. Potency, µM (series often up to 46.2 µM), for the others: at the top dose activity change, negative = growth inhibition, most hits filed as inhibitors. hit rate 12% among 420,000. chicken DT40 Tdp1-/-;hTDP1 cells + 20 nM CPT, ATP luminescence, 48 h; note: % is set by controls: 0 for no effect and ±100 for the full control effect; nearly all actives have a fitted effect of over 55% in size
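Chicken DT40 Tdp1-/- cells stably complemented with human TDP1 were seeded at 400 cells/well in medium containing 20 nM camptothecin, exposed to pin-transferred compounds, and grown at 37 °C for at least 48 hr. Viability was read as ATP luminescence.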
HepG2 tox-1 – HepG2 cytotoxicity, counter-screen for TGF-b inhibitors. HepG2 CAGA-GFP viability, ATP luminescence, 18 h. Potency, µM (doses to about 46.1 µM), for the others: at the top dose activity change, negative = cytotoxicity, hits mostly cytotoxic. hit rate 0.76% among 410,000. AID 588856
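CellTiter-Glo luminescence gave cytotoxicity after 18 hours at 37 degrees C. The cells were HepG2 CAGA-GFP in 1% FBS DMEM, stimulated with 500 pg/mL TGF-beta after compound addition. %Activity was normalised to no-cell wells (complete cell-killing) and DMSO (no toxicity), and curves were fitted and classified.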
HT1080 IDH1KD tx – toxicity to HT-1080 IDH1 knockdown cells (counter line). HT-1080 IDH1 knockdown viability, ATP luminescence, 48 h. Potency, µM (doses to about 46.1 µM), without a hit: at the top dose activity, negative = toxicity, actives largely listed as cytotoxic. hit rate 2% among 360,000;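 note: 0% = DMSO wells and -100% = cell-free medium wells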
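Assay cells: HT-1080 with IDH1 knockdown, 750 per well, RPMI/5% FBS. Exposure: 48 h at 37 °C following 2 h pre-incubation. Read: CellTiter-Glo luminescence; fitted concentration-response, curve class assigned.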
DT40 TDP1 no CPT – qHTS for Inhibitors of human tyrosyl-DNA phosphodiesterase 1 (TDP1): qHTS in cells in absence of CPT; DT40 Tdp1-/- hTDP1 cells, no CPT, ATP luminescence, 48 h; Potency, µM (doses to about 46.2 µM), for inactives: top-dose activity change, negative = growth inhibition, most hits filed as inhibitors; hit rate 15% among 420,000; AID 686978, 2013; note: % is set by controls: 0 for no effect and ±100 for the full control effect; nearly all actives have a fitted effect of over 55% in size
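Readout: luminescence from CellTiter-Glo after 30 min in the dark at RT. Cells: DT40 Tdp1-/- with stable hTDP1, 400/well. Exposure: compounds alone, ≥48 hr, 37 °C.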
HT1080NT lethal – kills 2HG-producing HT-1080-NT fibrosarcoma cells; Potency, µM (series often up to 46.1 µM), for the others: at the top dose activity, negative = less viability, usual class: cytotoxic; HT-1080-NT fibrosarcoma viability, CellTiter-Glo ATP luminescence, 48 h; AID 686970; hit rate 1.6% among 360,000;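 note: NT is the 2HG producing partner of a matched IDH1 knockdown line; 0% = DMSO-treated cells and -100% = media-only wells without cells; nearly all actives have a fitted effect of over 55% in size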
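Toxicity toward the 2HG-producing NT line was scored as %Activity, normalised to DMSO and no-cell wells, from CellTiter-Glo luminescence after 48 hours' treatment.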
TGFb CAGA inh – confirmation of TGF-b signaling inhibitors in HepG2 reporter cells; shares compounds with TGFb SMAD3 inh; HepG2 CAGA-GFP TGF-b reporter, GFP fluorescence, 18 h; cells stimulated with TGF-beta, 500 pg/mL; Potency, µM (top dose mostly 46.1 µM), without a hit: top-dose activity, negative = inhibition, hits mostly inhibitors; hit rate 63% among 1,600; AID 720534; note: % is set by controls: 0 for no effect and ±100 for the full control effect; nearly all actives have a fitted effect of over 65% in size
HepG2 tox-2 – toxic to HepG2 cells in TGF-b counterscreen; shares compounds with TGFb SMAD3 inh; hit rate 27% among 1,600; HepG2 CAGA-GFP viability, ATP luminescence, 18 h; cells stimulated with TGF-beta, 500 pg/mL; Potency, µM (series often up to 46.1 µM), for inactives: at the highest dose activity, negative = cytotoxicity, actives largely listed as inhibitors; note: % is set by controls: 0 for no effect and ±100 for the full control effect; nearly all actives have a fitted effect of over 70% in size
TGFb CCL64 inh – orthogonal confirmation of TGF-b inhibitors in CCL64 cells; shares compounds with TGFb SMAD3 inh; CCL64 CAGA-GFP reporter, TGF-b stimulated, GFP fluorescence, 18 h; Potency, µM (doses to about 46.1 µM), for inactives: top-dose activity, negative = inhibition, actives largely listed as inhibitors; hit rate 41% among 1,600; note: nearly all actives have a fitted effect of over 65% in size
COP TGFb inh – blocks TGF-b signaling in HepG2 COP reporter; shares compounds with TGFb SMAD3 inh; Potency, µM (titrated, usually from 46.1 µM), without a hit: top-dose activity, negative = inhibition, usual class: inhibitors; hit rate 3% among 1,600; AID 720537; HepG2 COP-GFP TGF-b reporter, GFP fluorescence, 18 h; cells stimulated by added recombinant TGF-beta; note: nearly all actives have a fitted effect of over 70% in size
* hit, by the source's call; u = inconclusive; x = no result shown. An excerpt weighted towards active compounds, which were near 17% of everything screened. Calls come from the whole dose curve; as a rule, active = well fitted curve in the direction sought with a large enough effect; inconclusive = small, poorly fitted or top-dose-only effect, or another doubt; inactive = no such curve, though single readings can be large; an effect the other way counts as inactive or inconclusive. Potency is the fitted concentration of half-maximal effect.

SMILES	TGFb SMAD3 inh	TDP1 cell CPT	HepG2 tox-1	HT1080 IDH1KD tx	DT40 TDP1 no CPT	HT1080NT lethal	TGFb CAGA inh	HepG2 tox-2	TGFb CCL64 inh	COP TGFb inh
Cc1ccc(S(=O)(=O)NC(Cc2cnc[nH]2)C(=O)O)cc1 (configuration not stated)	u	-1%	-1%	15%	7%	17%	x	x	x	x
CCOC(=O)c1ccc(NC(=O)c2sc3nc4c(cc3c2N)N2CCC4CC2)cc1	3%	-25%	-9%	x	u	x	x	x	x	x
O=C(c1cn(Cc2ccccc2F)c2ncccc12)C(F)(F)F	u	-2%	-4%	-7%	-25%	-5%	u	-8%	0%	-1%
COc1ccc([C@H]2CC(=O)C=C(c3ccc4c5c(cccc35)CC4)C2)cc1	-5%	u	6%	-23%	u	-15%	x	x	x	x
O=C(COC(=O)Cc1ccccc1)NCCNC(=O)COC(=O)Cc1ccccc1	-15%	18%	5%	0%	10%	3%	x	x	x	x
COc1ccc(C(c2nnnn2-c2ccc(OC)cc2)N2CCC(n3c(=O)[nH]c4ccccc43)CC2)cc1 (configuration not stated)	11µM*	18µM*	-2%	u	9.2µM*	u	16µM*	-27%	13µM*	51%
CSc1ccccc1C(=O)C1CCCN(Cc2ccncc2)C1 (configuration not stated)	-7%	-21%	-16%	8%	-14%	0%	x	x	x	x
COc1ccc(OCC(=O)N2CCN(CC3CC4C=CC3C4)CC2)cc1 (configuration not stated)	12%	-9%	4%	15%	-24%	8%	x	x	x	x
CCOC(=O)c1c(N)n(CCCOC(=O)c2ccco2)c2nc3ccccc3nc12	2.8µM*	12µM*	3.5µM*	18µM*	13µM*	23µM*	4.1µM*	5.2µM*	23µM*	5.8µM*
COC(=O)C1=C(c2ccc3ccccc3c2)C[C@@H]2CC[C@H]1N2C(=O)N1CCOCC1	13µM*	u	-29%	-18%	5.8µM*	-10%	u	-5%	5%	1%
CSCCC(c1nnnn1C1CCCCC1)N1CCC(n2c(=O)[nH]c3ccccc32)CC1 (configuration not stated)	14µM*	18µM*	-2%	u	9.2µM*	u	26µM*	-20%	-31%	-1%
CCN(CC)C(=O)C(C(=O)c1cccc([N+](=O)[O-])c1)n1cc(Cl)ccc1=O (configuration not stated)	1%	-20%	-2%	-10%	u	0%	x	x	x	x
CCCCNC(=O)c1c(N)n(CCCOC)c2nc3ccccc3nc12	-15%	u	-13%	u	u	u	x	x	x	x
CCc1ccc(-c2nn(Cc3ccccc3)cc2C=O)cc1	0%	u	2%	-24%	u	u	x	x	x	x
Cc1ccc([N+](=O)[O-])cc1	19%	-9%	9%	0%	15%	23%	x	x	x	x
COC(=O)C1=C(c2ccc(-c3ccccc3)c(F)c2)C[C@@H]2CC[C@H]1N2C(=O)N1CCC(C)CC1	4.5µM*	7.3µM*	0%	u	4.6µM*	u	7.3µM*	u	9.2µM*	18%
CC1CCC[C@H](O)CCCCCc2cc(O)cc(O)c2C(=O)O1 (some centres not stated)	4%	-22%	-14%	-9%	u	0%	x	x	x	x
COc1ccc(-n2nnnc2C(CCSC)N2CCC3(CC2)C(=O)NCN3c2ccccc2)cc1 (configuration not stated)	u	u	2%	-17%	u	-9%	x	x	x	x
COc1ccc2[nH]c3c(c2c1)CCN1C(=O)C(CC(=O)NCc2cccc(C(F)(F)F)c2)C[C@H](C(=O)N2CCCCC2)[C@@]31C (some centres not stated)	10µM*	10µM*	2%	-16%	8.2µM*	-4%	8.2µM*	-17%	4.6µM*	3%
CC1CCC/C=C/C2CC(O)CC2C(O)/C=C/C(=O)O1 (configuration not stated)	0.11µM*	0.29µM*	-39%	u	0.37µM*	u	0.065µM*	u	u	67%
CC(=O)c1cn(Cc2ccc(F)cc2)c2ccccc12	u	21µM*	-25%	-16%	18µM*	-5%	9.2µM*	4.1µM*	3%	17%
Cc1cc(=O)oc2cc(OCC(=O)N3CCN(Cc4ccc5c(c4)OCO5)CC3)ccc12	8%	-22%	-11%	4%	-19%	0%	x	x	x	x
O=C1CC2OCC=C3CN4CC[C@@]56c7ccccc7N1C5C2C3CC46 (some centres not stated)	x	x	x	x	-12%	x	x	x	x	x
CCOC(=O)c1ncn2c1CN(C)C(=O)c1c(I)cccc1-2	x	-5%	x	x	-9%	x	x	x	x	x
CC(C)c1oc(=O)cc2c1[C@@H](O)[C@H]1OC(=O)[C@@]3(C)C[C@@H](O)[C@@H](O)[C@@]2(C)C13 (some centres not stated)	8.9µM*	2.1µM*	-25%	10µM*	1.8µM*	u	2.9µM*	u	5.2µM*	16%
COc1ccc(C(=O)C2CCCN(Cc3ccc(F)cc3F)C2)cc1F (configuration not stated)	u	u	-25%	-10%	u	-8%	x	x	x	x
Cc1ccc(N2C(=O)NC(=O)/C(=C\C=C\c3ccco3)C2=O)cc1C	13µM*	2.6µM*	-5%	-22%	5.2µM*	-16%	2.6µM*	2.9µM*	4.6µM*	u
CCOC(=O)CCCc1cc[c]([Sb](=[O])([OH])[OH])cc1	u	-6%	-8%	x	-8%	x	x	x	x	x
